Screening data as filed in PubChem BioAssay.
Rows were chosen to be rich in hits. Some 5.3% of all compounds tested hit in one or more screens of this group.
JMJD2E inh: inhibitors of human JMJD2E histone demethylase. B2RXH2. JMJD2E catalytic domain, FDH-coupled NADH fluorescence (FDH is formaldehyde dehydrogenase). Potency, µM (series often up to 57.1 µM), actives largely listed as inhibitors. hit rate 1.6% among 230,000. AID 2147; active = well fitted inhibition curve with a large enough effect, not every such curve was filed as active; inconclusive = small, poorly fitted or top-dose-only effect, or another doubt; inactive = no such curve, though single readings can be large or run the other way; note: nearly all actives have a fitted effect of over 50% in size
Target sequence (B2RXH2 1-337 limits assumed): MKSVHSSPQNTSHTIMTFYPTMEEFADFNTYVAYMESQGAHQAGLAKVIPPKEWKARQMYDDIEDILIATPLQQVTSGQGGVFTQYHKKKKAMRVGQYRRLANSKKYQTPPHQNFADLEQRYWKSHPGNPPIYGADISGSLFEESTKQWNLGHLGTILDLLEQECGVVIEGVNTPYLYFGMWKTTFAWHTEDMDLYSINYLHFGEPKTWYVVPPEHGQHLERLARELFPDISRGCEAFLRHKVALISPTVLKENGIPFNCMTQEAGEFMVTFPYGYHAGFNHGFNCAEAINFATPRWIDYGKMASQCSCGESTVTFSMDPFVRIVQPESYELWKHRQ
Tau fluor counter: counter-screen for tau fibril formation inhibitors; tau K18 P301L Alexa594 fluorescence, heparin fibrillization; hit rate 0.93% among 280,000; Potency, µM (highest dose often 57.7 µM); note: nearly all actives have a fitted effect of over 55% in size
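Human tau K18 P301L (15 uM unlabeled, 0.24 uM Alexa 594-labeled) in 100 mM sodium acetate pH 7 with 20 uM heparin, 6 hr at 37 C. ThT 30 uM added, 1 hr ambient; Alexa 594 FP and total fluorescence read at 555/632 nm.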
Tau fibril ThT: tau fibrillization inhibition (ThT binding); Potency, µM (doses to about 57.4 µM), hits mostly inhibitors; hit rate 2.1% among 270,000; recombinant tau K18 P301L (four-repeat tau fragment), heparin-induced fibrillization, ThT fluorescence; P10636; note: nearly all actives have a fitted effect of over 55% in size
Target sequence (P10636 561-689 P618L limits assumed): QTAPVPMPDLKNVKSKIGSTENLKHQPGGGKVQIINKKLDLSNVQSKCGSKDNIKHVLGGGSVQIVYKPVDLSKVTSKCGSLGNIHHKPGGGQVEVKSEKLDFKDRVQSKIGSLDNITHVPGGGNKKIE
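Heparin-induced fibrillization of the P301L-mutant K18 repeat-domain fragment of human tau was followed by ThT binding in quantitative high-throughput format.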
Sfp inh: blocks B. subtilis Sfp PPTase activity; hit rate 3.5% among 310,000; Potency, µM, hits mostly inhibitors; AID 1490; Biochemical Sfp PPTase activity, qHTS;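 note: the enzyme is Sfp with the accession as filed and its product quenches rhodamine fluorescence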
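Step 1, compound plus 15 nM Sfp-PPTase, 15 min, room temperature. Step 2, add rhodamine-CoA (5 uM) and BHQ-2-YbbR (12.5 uM). Step 3, read 525/598 nm fluorescence at 0 and 30 min.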
Tau FP inhib: blocks human tau fibril formation measured by polarization; P10636; K18 P301L tau heparin fibrillization, Alexa594 FP, 6 h; Potency, µM (doses to about 57.7 µM), most hits filed as inhibitors; hit rate 0.39% among 280,000; AID 1468; note: nearly all actives have a fitted effect of over 55% in size
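Quantitative HTS format: compounds meet 15 uM recombinant K18 P301L tau and Alexa 594-tau tracer in 100 mM sodium acetate pH 7; 20 uM heparin triggers fibrillization at 37 C over 6 hr; FP gives the signal.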
Coupling enz: counter-screen for Giardia aldolase inhibitors: coupling enzyme system; coupling enzyme system counterscreen, AmpLite Red fluorescence; activity change, negative = inhibition, % at 58.2 µM, hits read low; hit rate 0.67% among 290,000; in the data active = activity change below about -30%
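Coupling enzymes only (glyceraldehyde-3-phosphate) + compound, at 57.5 uM final, 10 min RT; add substrate/coupling/AmpLite Red mix, 20 min RT; fluorescence ex 525/em 598 nm. Actives flag coupling-system interference.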
Of the large screens only hits and unclear results are named; the others gave an inactive call; ! = a repeat was not active; [ ] = remark or other dose. Unless noted, calls come from the whole dose curve; as a rule, active = well fitted curve in the direction sought with a large enough effect; inconclusive = small, poorly fitted or top-dose-only effect, or another doubt; inactive = no such curve, though single readings can be large; an effect the other way counts as inactive or inconclusive.

COc1ccc(/C=C2/SC(=O)NC2=O)cc1	none
CSc1ccccc1NC(=O)c1cc(-c2cccnc2)nc2ccc(Br)cc12	Sfp inh 45µM
CC1(OC(=O)c2ccc(Cl)nc2)C(=O)C=C2C=C(c3ccc(C#N)cc3)OC=C2C1=O (centres undefined)	Tau fluor counter inconclusive, Tau fibril ThT 25µM, Sfp inh inconclusive, Tau FP inhib inconclusive
COC(=O)c1ccc(CSc2nnc(SCc3ccc(C(=O)OC)o3)s2)o1	Tau fibril ThT inconclusive
CC(=O)Nc1ccc(S(=O)(=O)NNC(=O)c2ccc([N+](=O)[O-])cc2)cc1	none (no result: JMJD2E inh, Tau fluor counter, Tau fibril ThT, Tau FP inhib)
C=CCN1C(=O)C(CC(C)C)NC1=S (centres undefined)	none (no result: JMJD2E inh)
CCCCOc1ccc(C2c3c(oc4ccc(C)cc4c3=O)C(=O)N2CCCN(C)C)cc1OCC (centres undefined)	none (no result: JMJD2E inh, Sfp inh, Coupling enz)
Cc1ccc(/C=C/C(=O)N2CCc3ccccc32)o1	Tau fibril ThT inconclusive, Sfp inh 28µM
Cc1ccc([N+](=O)[O-])cc1-c1[nH]c(-c2ccc(O)c(O)c2)nc1-c1ccccc1	JMJD2E inh inconclusive, Tau fluor counter 13µM[quencher], Tau fibril ThT inconclusive
CC(OCc1ccccc1)C(NC(=O)OC(C)(C)C)C(=O)NC1COC2CC(n3cc(F)c(=O)[nH]c3=O)OC12 (centres undefined)	none (no result: JMJD2E inh, Tau fluor counter, Tau fibril ThT, Tau FP inhib)
COc1cc(OC)c(C2C(C(=O)O)c3ccccc3C(=O)N2C)cc1OC (centres undefined)	JMJD2E inh inconclusive, Coupling enz -40
CCCC(=O)OCCNc1cc(Sc2nc3ccccc3[nH]2)c2nonc2c1[N+](=O)[O-]	JMJD2E inh inconclusive, Tau fibril ThT inconclusive, Sfp inh 10µM
N#C/C(=N/Nc1ccc(S(=O)(=O)N2CCOCC2)cc1)C(N)=O	none
COc1ccc(/C=C2\SC(=S)NC2=O)cc1OS(=O)(=O)c1ccc(NC(C)=O)cc1	Tau fibril ThT 12.6µM
CCc1ccc(-n2nc(CO)c(C(=O)NCCCc3ccccc3)n2)cc1	Tau fibril ThT inconclusive (no result: JMJD2E inh, Sfp inh, Coupling enz)
Cc1ccc(S(=O)(=O)NCCc2cn3ccsc3n2)c(C)c1	none (no result: JMJD2E inh, Sfp inh, Coupling enz)
Cc1ccc(-n2cc[nH]c2=S)cc1C	Sfp inh 79µM
C[C@H]1/C=C\CC(=O)NCc2cccc(c2)CNC(=O)N[C@H]1c1ccccc1	none
CC(=O)Nc1ccc(S(=O)(=O)/N=C2\C(=O)c3ccccc3C([O-])=C2n2cc[n+](-c3ccccn3)c2)cc1	Tau fluor counter 14µM[quencher], Tau fibril ThT 13µM, Tau FP inhib inconclusive, Coupling enz -39
Cc1cc(C)cc(NC(=O)Nc2c[nH]c(=O)[nH]c2=O)c1	none (no result: JMJD2E inh, Sfp inh, Coupling enz)
COCC(=O)Nc1nnc(COc2ccc(Cl)cc2)s1	none
CCOC(=O)C1=C(C)OC(N)=C(C#N)C1c1c(C)nn(-c2ccccc2)c1Cl (centres undefined)	JMJD2E inh inconclusive, Tau fibril ThT inconclusive, Sfp inh 56µM, Coupling enz -51
N#Cc1c(-c2ccc(Cl)cc2)cc(-c2cccs2)nc1SCC(=O)O	Sfp inh 40µM (no result: JMJD2E inh, Tau fluor counter, Tau fibril ThT, Tau FP inhib)
CCCC(=O)NC(c1cccs1)c1cc([N+](=O)[O-])c2cccnc2c1O (centres undefined)	JMJD2E inh 10µM, Tau fibril ThT inconclusive, Sfp inh 2.51µM, Coupling enz -32.4
CN(Cc1ccccc1)C(=O)COC(=O)/C=C/c1ccco1	Sfp inh 35µM
O=C(NNc1ccc(Cl)cc1)c1c(F)cccc1Cl	none
Cc1cc(C)c2nc3sc(C(=O)N4CCOCC4)c(N)c3cc2c1	JMJD2E inh inconclusive, Tau fluor counter inconclusive, Tau fibril ThT inconclusive, Sfp inh inconclusive
Cc1ccc2occ(C3NC(C(=O)O)CS3)c(=O)c2c1 (centres undefined)	JMJD2E inh inconclusive, Tau fibril ThT inconclusive, Sfp inh 14µM
O=C(Nc1nnc2n1CCS2)c1cc(C(F)(F)F)cc(C(F)(F)F)c1	none (no result: JMJD2E inh, Sfp inh, Coupling enz)
Cc1ccc(C)c(NC(=O)Cn2c(=O)n(Cc3ccc4c(c3)OCO4)c(=O)c3oc4ccccc4c32)c1	none (no result: JMJD2E inh, Sfp inh, Coupling enz)
CC(C)C(=O)N1CCc2cc(-c3csc(N)n3)ccc21	Tau fibril ThT inconclusive, Sfp inh 40µM
C[n+]1cccc2ccc3c(c21)OC(N)=C(C#N)C3c1ccccc1 (centres undefined)	JMJD2E inh 16µM (no result: Tau fibril ThT)
COc1cccc(Cn2c(=O)c(-c3cccs3)nc3cnc(N4CCNCC4)nc32)c1	Sfp inh 18µM (no result: JMJD2E inh, Tau fluor counter, Tau fibril ThT, Tau FP inhib)
